# Screening data as filed in PubChem.
# Wnt act – activators of Wnt/beta-catenin signaling | Wnt/beta-catenin reporter cell assay, activator, plate reader | activation, % at 9.35 µM | 1.2% of 300,000 active | AID 743398; in the data active means activation above about 30%, passing the limit was not always enough; inconclusive means no clear call, values can overlap the other calls;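 further: 0% = neutral control wells and 100% = positive control wells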
# EBV LMP1 NFkB – reduces LMP1-driven NF-kappaB luciferase signal; inhibition, % at 12.5 µM; LMP1-induced NF-kappaB luciferase reporter cells, luminescence; 0.69% of 350,000 active; AID 504558; in the data active means inhibition above about 41%; inconclusive means no clear call, values can overlap the other calls;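 further: 0% = neutral control wells and 100% = reference inhibitor control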
# esBAF inh – blocks esBAF chromatin remodeling in mouse ES cells. Bmi1-luciferase knock-in reporter, 24 h; 100% = twice the neutral-well signal. 2% of 350,000 active. AID 602393. reporter increase, % at 12.5 µM; in the data active means activation above about 40%; inconclusive means no clear call, values can overlap the other calls;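 further: 0% = median of the plate's neutral control wells and 100% = double that signal; a rise in the Bmi1 reporter signal indicates esBAF inhibition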
# MITF act – MITF TRPM1 promoter activation in melanoma cells | AID 588334 | SK-MEL-5 TRPM1-promoter luciferase, 24 h; % of positive control, neutral wells = 0 | activation, % at 12.5 µM | 0.75% of 300,000 active;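 active means mean activation of at least 80% with every replicate also reaching 80%; inconclusive means mean reaches 80% but some replicate falls short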;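 further: 0% = neutral control wells and 100% = parthenolide positive control wells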
# TRPM1 prom inh – inhibitors of MITF-driven TRPM1 promoter in melanoma cells. SK-MEL-5 TRPM1 promoter luciferase, 24 h. 0.83% of 330,000 active. inhibition, % at 12.5 µM;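 active means mean inhibition across replicates of 60% or more, whatever share of single replicates reaches that level; inconclusive means some that reach 60%, reason not given; inactive means mean inhibition across replicates below 60%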
# C2C12 statin – protects C2C12 myotubes from simvastatin toxicity | ATP luminescence, 48 h; scaled: DMSO 0, geranylgeraniol control 100 | rescue of ATP level, % at 7.49 µM | 0.78% of 330,000 active | AID 602340;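 active means mean ATP rescue above about 67%, or every replicate alone reaching that limit, limit read from the data, passing the limit was not always enough; inconclusive means no clear call, values can overlap the other calls; inactive means mean under the limit and some replicate under it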;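 further: myotubes were challenged with 10 µM simvastatin during compound exposure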
# Active calls of the source: *; ? = inconclusive; . = not tested or not shown; ! = not confirmed by another sample. Sampled rows, rich in hits. Any-hit rate of the full collection: about 4%.
SMILES,Wnt act,EBV LMP1 NFkB,esBAF inh,MITF act,TRPM1 prom inh,C2C12 statin
COC(=O)[C@H](Cc1ccccc1)NC(=O)c1cc(COc2c(F)cccc2F)on1,18,-7,52*,46,-49,-5
O=C(CCc1nc2ccccc2c(=O)[nH]1)NNC(=O)c1ccc(Cl)cc1,-2,-1,5,9,-5,-2
COc1cc2[nH]c(=S)n(Cc3ccco3)c(=O)c2cc1OC,.,-2,-5,-2,4,4
O=C(/C=C/c1ccc(F)cc1)N1CCc2ccccc2C1,9,-18,48*,50,-51,7
CC(=O)Nc1c(C(=O)O)oc2ccccc12,.,-7,33,.,8,.
COc1cc(O)sc1C=Nc1ccc(Cl)cc1,15,-73,55*,6,-10,3
CC(C)C(OC(=O)CCC(=O)Nc1nccs1)C(=O)NC1CCCCC1 (stereo not given),-1,-7,-5,0,3,99*
Cc1ccc(Nc2nc(N)nc(-c3oc4ccccc4c3C)n2)cc1,.,-43,.,14,-13,.
Cc1onc(-c2ccccc2)c1C(=O)Nc1ccc2c(c1)OCO2,.,-4,-3,8,-8,0
O=C(CN1CCN(Cc2ccccc2)CC1)c1ccccc1,-5,2,4,-9,9,.
CCOC(=O)N1N=C(CC)CC1(O)C(F)(F)F (stereo not given),34*,-3,.,-4,4,.
CCN1C(=O)N(C)C2(c3ccccc3)N(C)C(=O)N(C)C12c1ccccc1 (stereo not given),.,5,2,16,-16,-8
CCCOc1ccc(/C(O)=C2\C(=O)C(=O)N(CCCOC)C23C(=O)N(C)c2ccccc23)cc1 (stereo not given),-2,-4,-10,2,-1,-9
C=CCN=C1S/C(=C\c2ccc(N(C)C)cc2)C(=O)N1CC=C,37*,-17,.,99*,-95,.
Cc1cccc(Nc2ncc3c(n2)CC(C)CC3=O)c1 (stereo not given),.,-38,51*,?,-78,22
COc1ccc(N2CCN(C(=O)c3ccc4c(c3)CCN4S(=O)(=O)c3ccccc3)CC2)cc1,1,-9,-2,10,-10,134*
c1cncc(-c2nc(NCc3ccco3)c3ccccc3n2)c1,.,-13,-4,-10,12,94*
CC(=O)NC(CCS(C)(=O)=O)C(=O)Nc1c(F)cccc1F (stereo not given),.,72*,.,8,-6,.
O=C(Nc1ccccc1Cl)Nc1ccccc1Cl,13,0,.,39,-41,.
COc1ccc(C(=O)Cc2cc3ccccc3oc2=O)cc1,10,-24,56*,121*,-124,-1
CCCn1cnc2cc(NCc3ccccn3)ccc21,14,4,-46,.,.,-26
CCc1ccc(CCC(=O)Nc2sc(C)c(C)c2C(=O)OC)o1,-1,4,-4,-14,15,94*
CC1Cc2nc(SCC(=O)N3CCN(c4ccccc4)CC3)n(C)c(=O)c2S1 (stereo not given),0,77*,7,4,-1,-18
Cc1ccc(C(=O)OCC(=O)N2C(C)CCCC2C)cc1S(=O)(=O)N1CCCCC1 (stereo not given),2,4,.,-3,3,.
CN(C)C(=O)c1cccc(-c2ccc3c(c2)[C@H]2[C@H](CCN2C(=O)c2cccc(F)c2)[C@@H](CO)N3C)c1,.,.,2,.,.,8
SMILES,Wnt act,EBV LMP1 NFkB,esBAF inh,MITF act,TRPM1 prom inh,C2C12 statin
CCC(=O)Nc1cc2nn(-c3ccc(OC)cc3)nc2cc1C,.,22,-50,31,-26,1
CCOc1ccccc1OCCOc1ccccc1CC,-2,7,-7,-6,3,128*
CCCCCN=C(C)c1c(O)c2ccccc2oc1=O,-1,-7,58*,64,-66,11
CCc1ccc(Nc2ncnc3nc[nH]c23)cc1,47*,0,8,96*,-99,-5
COc1ccc(-n2nnc3c(SCC(=O)N4CCCc5ccccc54)ncnc32)cc1,50*,22,1,-16,11,-13
O=[N+]([O-])c1ccc(NN=Cc2ccccc2)nc1,50*,-46,.,148*,-156,.
Cc1ccc(-n2ncc3c(=O)[nH]c(SCC(=O)N4CCN(c5ccccc5)CC4)nc32)cc1,.,-14,.,5,-10,.
COc1ccc(Cc2nc3ccc(C(=O)N(C)Cc4cc(C)[nH]n4)cc3o2)cc1OC,1,15,2,5,2,5
CCn1c(=O)cc(C(=O)OC)sc1=Nc1ccc(F)c(F)c1,2,84*,6,14,-18,-4
CCC(=O)Nc1ccc2c(c1)ncn2-c1ccc(C)cc1,-4,-13,49*,80,-78,-16
CCn1c(SCC(=O)Nc2ccc(S(=O)(=O)Nc3ccccn3)cc2)nnc1-c1ccncc1,.,-1,-10,-16,19,95*
CCOC(=O)C1CCN(C(=O)c2cc3cc4ccc(C)cc4nc3o2)CC1,26,21,12,15,-14,33
N#Cc1ccccc1NC(=O)COC(=O)c1ccc2c(c1)OCCO2,.,-12,5,-9,10,0
C/C(=N\OCc1ccc(C#N)cc1)c1ccccc1,0,-22,.,88*,-87,.
CCC(=O)C1CCCN(C(=O)CCc2nnc(-c3ccc(C(C)=O)s3)o2)C1 (stereo not given),22,-23,83*,49,-56,7
CNC[C@H]1OCCCC[C@@H](C)Oc2ccc(NC(=O)Nc3ccc(OC)cc3)cc2C(=O)N([C@@H](C)CO)C[C@H]1C,.,.,-6,.,.,26
CC(=O)Nc1nc(C)c(-c2csc(Nc3cccc(C(C)=O)c3)n2)s1,2,27,-10,-63,65*,-141
COc1ccc(C(=O)Cc2nnc(C)s2)c(OC)c1,5,-6,.,39,-21,.
FC(F)(F)c1ccccc1/C=N/Nc1ccccn1,2,-14,.,10,-9,.
C[C@@H]1CN([C@H](C)CO)S(=O)(=O)c2ccc(Br)cc2O[C@@H]1CN(C)C,.,.,2,.,.,4
C#CCOCCOCCOCCNc1nc(N2CCN(C(=O)CCCCCCCCCCNC(=O)[C@H](CCC(=O)O)n3cc(CCCCCN)nn3)CC2)nc(N2CCN(C(=O)CCCCCCCCCCNC(=O)[C@@H]([C@H](C)O)n3cc(C)nn3)CC2)n1,.,0,3,-5,8,23
CN(CC(=O)Nc1cccc(F)c1)C(=O)c1ccc2c(=O)n3c(nc2c1)CCC3,5,8,-4,3,0,-2
N#Cc1cc(C(=O)c2cc(Cl)ccc2O)cn(-c2ccccc2)c1=O,-1,-11,.,12,-17,.
COc1ccc(S(=O)(=O)Oc2cccc(C(=S)N3CCOCC3)c2)cc1,0,-1,-8,-6,3,-1
Cc1ccc(/C(N)=N/OC(=O)CCc2ccccc2)cc1,10,-22,60*,50,-48,-12
COc1ccc(Cn2c(/C=C/c3ccccc3)nc3ccccc32)cc1,84*,-59,?,87*,-82,-12
N/C(=N\OC(=O)c1cccs1)c1cccnc1,11,-14,?,48,-49,1
CCN(CC)C(=O)CSc1ccccc1N,.,-5,9,-24,27,116*
C/C=C/c1ccc2c(c1)O[C@@H](CN(C)C(=O)Cc1cccnc1)[C@@H](C)CN([C@@H](C)CO)S2(=O)=O,.,.,-2,.,.,6
